From PubChem BioAssay AID1159580 (chemical genetic matrix, 2015)
About 2,000 (36%) of roughly 5,500 compounds were called active. Inconclusive results (about 18%) are left out. Rule as the data show it: active = normalized growth mostly below about 0.91 (no sharp cut-off); inconclusive = no clear call, values can overlap the other calls; inactive = mostly above about 0.92. Some of the results follow.

Assay: chemical genetic growth profiling, strain panel (AID 1159580);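 also: tested at 20 µM; growth read once vehicle control cultures reached saturation at 30 °C; 1 = growth at the plate median or of vehicle wells; lower values mean less growth of the strain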
Settings: S. cerevisiae deletion strains, growth OD
[1] = locus YAL013W, strain DEP1, active compounds read low
[2] = locus YAL040C, strain CLN3, active compounds read low
[3] = locus YDR150W, strain NUM1, active compounds read low
[4] = locus YDR363W, strain ESC2, active compounds read low
[5] = locus YER002W, strain NOP16, active compounds read low
[6] = locus YGR078C, strain PAC10, active compounds read low
[7] = locus YJR075W, strain HOC1, active compounds read low
[8] = locus YNL175C, strain NOP13, active compounds read low
[9] = locus YNL197C, strain WHI3, active compounds read low
[10] = locus YNL224C, strain SQS1, active compounds read low
[11] = locus YNL322C, strain KRE1, active compounds read low
[12] = locus YOR083W, strain WHI5 (second series), active compounds read low
[13] = locus YPL055C, strain LGE1, active compounds read low
[14] = locus YCL061C, strain MRC1 (second series), active compounds read low
[15] = locus YNL153C, strain GIM3, active compounds read low

Measured: normalized growth

S=C(S)N1CCCC1
active: [1] 0.676 | [3] 0.634 | [4] 0.804 | [7] 0.52 | [9] 0.409 | [12] 0.175 | [13] 0.454 | locus YPL241C, strain CIN2, active compounds read low 0.943
inactive: [2] 1 | [5] 0.992 | [6] 0.977 | [8] 0.98 | [10] 0.966 | [11] 0.916

Fc1ccc(Nc2nc(-c3ccc(F)c(F)c3)cs2)c(F)c1
active: locus YAR019C, strain CDC15, active compounds read low 0.14 | locus YBL105C, strain PKC1, active compounds read low 0.104 | locus YBR135W, strain CKS1, active compounds read low 0.0961 | locus YBR136W, strain MEC1, active compounds read low 0.0962 | locus YBR160W, strain CDC28, active compounds read low 0.12 | locus YDL017W, strain CDC7, active compounds read low 0.128 | locus YDL028C, strain MPS1, active compounds read low 0.104 | locus YDL101C, strain DUN1, active compounds read low 0.282 | locus YDL108W, strain KIN28, active compounds read low 0.132 | locus YDL132W, strain cdc53, active compounds read low 0.0939 | locus YDL214C, strain PRR2, active compounds read low 0.182 | locus YDR052C, strain DBF4, active compounds read low 0.181 | locus YDR054C, strain cdc34, active compounds read low 0.094 | locus YDR226W, strain ADK1, active compounds read low 0.107 | locus YDR477W, strain SNF1, active compounds read low 0.102 | locus YER123W, strain YCK3, active compounds read low 0.173 | locus YER133W, strain GLC7, active compounds read low 0.17 | locus YFL009W, strain cdc4, active compounds read low 0.0952 | locus YFL029C, strain CAK1, active compounds read low 0.0895 | locus YFR003C, strain YPI1, active compounds read low 0.105 | locus YFR019W, strain FAB1, active compounds read low 0.102 | locus YFR028C, strain CDC14, active compounds read low 0.0972 | locus YGR040W, strain KSS1, active compounds read low 0.102 | locus YGR052W, strain FMP48, active compounds read low 0.144 | locus YGR092W, strain DBF2, active compounds read low 0.11 | locus YHR030C, strain SLT2, active compounds read low 0.141 | locus YHR079C, strain IRE1, active compounds read low 0.158 | locus YHR082C, strain KSP1, active compounds read low 0.155 | locus YHR205W, strain SCH9, active compounds read low 0.000718 | locus YIL147C, strain SLN1, active compounds read low 0.133 | locus YJL095W, strain BCK1, active compounds read low 0.133 | locus YJL128C, strain PBS2, active compounds read low 0.0972 | locus YJL157C, strain FAR1, active compounds read low 0.199 | locus YJR016C, strain ILV3, active compounds read low 0.0878 | locus YJR066W, strain TOR1 (second series), active compounds read low 0.0987 | locus YJR066W, strain TOR1, active compounds read low 0.111 | locus YKL048C, strain ELM1, active compounds read low 0.145 | locus YKL067W, strain YNK1, active compounds read low 0.182 | locus YKL101W, strain HSL1, active compounds read low 0.132 | locus YKL193C, strain SDS22, active compounds read low 0.0966 | locus YKL203C, strain TOR2, active compounds read low 0.104 | locus YLR113W, strain HOG1, active compounds read low 0.189 | locus YLR133W, strain CKI1, active compounds read low 0.0955 | locus YLR403W, strain SFP1, active compounds read low 0.0012 | locus YML070W, strain DAK1, active compounds read low 0.113 | locus YMR001C, strain CDC5, active compounds read low 0.0929 | locus YMR205C, strain PFK2 (second series), active compounds read low 0.0941 | locus YMR277W, strain FCP1, active compounds read low 0.0934 | locus YNL006W, strain LST8, active compounds read low 0.106 | locus YNL020C, strain ARK1, active compounds read low 0.107 | locus YNL161W, strain CBK1, active compounds read low 0.475 | locus YNL183C, strain NPR1, active compounds read low 0.155 | locus YNL207W, strain RIO2, active compounds read low 0.114 | locus YNL222W, strain SSU72, active compounds read low 0.101 | locus YNL307C, strain MCK1 (second series), active compounds read low 0.117 | locus YOL078W, strain AVO1, active compounds read low 0.092 | locus YOL136C, strain PFK27, active compounds read low 0.197 | locus YOR061W, strain CKA2, active compounds read low 0.102 | locus YOR119C, strain RIO1, active compounds read low 0.107 | locus YOR231W, strain MKK1, active compounds read low 0.169 | locus YOR329C, strain SCD5, active compounds read low 0.117 | locus YPL031C, strain PHO85, active compounds read low 0.114 | locus YPL153C, strain RAD53, active compounds read low 0.116 | locus YPL204W, strain HRR25, active compounds read low 0.104 | locus YPL209C, strain IPL1, active compounds read low 0.0912 | locus YPL256C, strain CLN2, active compounds read low 0.179 | locus YPR025C, strain CCL1, active compounds read low 0.0957 | locus YPR106W, strain ISR1, active compounds read low 0.099 | locus YPR111W, strain DBF20, active compounds read low 0.101 | strain NNK1, active compounds read low 0.114 | strain TSCII, active compounds read low 0.106

N[C@@H](CCCC(=O)O)C(=O)O
inactive: [1] 1.01 | [2] 1.08 | [14] 1.01 | [4] 1.02 | [5] 0.981 | [6] 1.01 | [7] 1.01 | locus YMR263W, strain SAP30, active compounds read low 1 | [15] 1.02 | [8] 1 | [9] 1.03 | [10] 0.988 | [11] 1.02 | [12] 0.993 | [13] 0.988

C[N+](C)(C)CC#CCN1CCCC1=O
inactive: [2] 0.99 | [14] 0.996 | [3] 1.01 | [4] 1 | [5] 0.985 | [6] 0.991 | locus YMR307W, strain GAS1, active compounds read low 1.01 | [15] 0.994 | [8] 0.996 | [9] 0.996 | [10] 0.996 | [11] 1 | [12] 1.01
